A selection: hits, their analogues and other compounds. The true share with any hit is near 2.5%.
Cruzain inh noDet = blocks cruzain activity in detergent-free assay; P25779; purified cruzain, Z-FR-AMC fluorescence, no detergent; Potency, µM, inactives show max response, negative = inhibition, most hits filed as inhibitors; 200,000 compounds, 2.3% hits; AID 1476;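 further: plate controls were enzyme without inhibitor for no effect and buffer without enzyme for full effect; nearly all actives have a fitted effect of over 40% in size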
Target sequence (P25779 123-467 limits assumed): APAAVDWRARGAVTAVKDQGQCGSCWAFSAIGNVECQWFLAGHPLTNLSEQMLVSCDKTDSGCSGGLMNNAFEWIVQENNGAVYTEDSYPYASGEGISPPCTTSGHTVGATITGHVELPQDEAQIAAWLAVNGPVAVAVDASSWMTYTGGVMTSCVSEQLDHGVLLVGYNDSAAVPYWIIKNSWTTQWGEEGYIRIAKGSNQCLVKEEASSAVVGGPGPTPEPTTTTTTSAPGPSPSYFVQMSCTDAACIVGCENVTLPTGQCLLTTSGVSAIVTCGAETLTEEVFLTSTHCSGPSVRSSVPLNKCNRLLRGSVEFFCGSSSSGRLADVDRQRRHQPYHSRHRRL
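Purified cruzain at 1.5 nM, pre-incubated 15 min with compound at room temperature in 100 mM sodium acetate pH 5.5, 5 mM DTT, 0.00005% Triton X-100. Reaction started with 2 uM Z-FR-AMC; AMC fluorescence increase over 60 s gives rate.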
Cruzain inh Det = blocks cruzain activity in presence of Triton detergent | P25779 | purified cruzain, Z-FR-AMC fluorescence, 0.01% Triton | Potency, µM, without a hit: max response, negative = inhibition, actives largely listed as inhibitors | 200,000 compounds, 0.43% hits | AID 1478;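 further: plate controls were neutral wells for no effect and buffer without enzyme for full effect; nearly all actives have a fitted effect of over 40% in size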
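Read-out: AMC fluorescence (360 nm excitation, 450 nm emission), four reads over 2 min, first-to-third difference used. Conditions: cruzain 1.5 nM, Z-FR-AMC 2 uM, pH 5.5 acetate, 5 mM DTT, 0.01% Triton X-100.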
Starred values were filed as active, the others as inactive; ? = inconclusive. The call rests on the fitted dose curve; in most records, active means well fitted curve in the direction sought with a large enough effect; inconclusive means small, poorly fitted or top-dose-only effect, or another doubt; inactive means no such curve, though single readings can be large; an effect the other way counts as inactive or inconclusive. Potency means the concentration at half of the fitted maximal effect.

SMILES | Cruzain inh noDet | Cruzain inh Det
Cc1ccc2ccc3cc(C(=O)N4CCN(c5ccccc5F)CC4)nc3c2[nH]1 | -22% | -2%
CCCCN(C)CCNC(=O)c1cc(-c2ccc(Cl)s2)nc2ccccc12 | 10% | -4%
Cc1cccc(CCNc2nc3ccccc3n3nnnc23)c1 | -12% | 4%
C=CCNC(=O)/C(C#N)=C\c1cc(Cl)c(O)c(OCC)c1 | -4% | -1%
Cc1cc(F)ccc1NC(=O)c1c(C)oc2c1C1=NCCN1C=N2 | -10% | 7%
CCOc1ccc(CNC(=O)CS(=O)(=O)c2cccc3nsnc23)cc1 | -5% | 2%
CCOC(=O)CSc1nc2cc(OCC)ccc2cc1C#N | -16% | -9%
O=[N+]([O-])c1cc2c(c(CSc3nnc(Nc4ccccc4)s3)c1)OCOC2 | ? | -1%
Cc1ccccc1NC(=O)c1c(C)oc2ccc(O)c(CN3CCOCC3)c12 | -16% | -3%
CC(C)CCNS(=O)(=O)c1ccc(-c2ccc(S(=O)(=O)NCCC(C)C)cc2)cc1 | 10µM* | -1%
CCCCN1C(=O)/C(=C/C=C2\N(C)c3ccccc3C2(C)C)SC1=S | 32µM* | -2%
CCC(CO)NC(=O)[C@@H]1C=C2c3cccc4[nH]cc(c34)C[C@H]2N(C)C1 (some centres not stated) | ? | -8%
N#Cc1c(-c2ccccc2)cc(-c2ccccc2)nc1SCC(O)CS(=O)(=O)Cc1ccccc1 (configuration not stated) | 20µM* | -2%
CCc1nn(CC(=O)NCCc2ccc(Cl)cc2)c(=O)c2cc3ccccc3n12 | -14% | -1%
CCOC(=O)c1[nH]c2ccccc2c1NC(=O)c1ccccc1OCC | 1% | -8%
O=C(Cn1nnc(-c2ccccc2Cl)n1)N/N=C/c1ccc(-c2cccc(Cl)c2)o1 | 32µM* | -4%
CCN1CCN(c2ncnc3c2cnn3-c2ccc(F)cc2)CC1 | -3% | 1%
CC(C)=CCCC(C)C1CC[C@@]2(C)C3=C(CC[C@@]12C)C1(C)CCC(O)C(C)(C)C1CC3 (some centres not stated) | ? | -3%
Cc1cccc(-c2noc(CN(C(=O)COc3ccc(C(C)C)cc3)C(C)C)n2)c1 | 5% | -7%
Cc1no[n+]([O-])c1COc1ccc(/C=C2\NC(=S)NC2=O)cc1 | 32µM* | -7%
O=S(=O)(Nc1ncnc2sc3c(c12)CCC3)c1ccc2ccccc2c1 | 32µM* | -5%
CN(C)S(=O)(=O)c1cccc(-c2nn(-c3ccccc3)cc2/C=C2\SC(=S)NC2=O)c1 | 16% | -13%
N#CC(C#N)=CC1=C2OC(c3ccccc3)=CC(c3ccccc3)=C2CCC1 | 5µM* | 2%
O=c1cc(-c2ccccc2)oc2cc(O[C@@H]3O[C@H](CO)[C@@H](O)[C@H](O)[C@H]3O)c(O)c(O)c12 | 7% | -3%
CCc1cccc(NC(=O)CSc2nc3c(c(=O)[nH]2)CCCC3)c1 | 25µM* | -1%
SMILES | Cruzain inh noDet | Cruzain inh Det
CCOc1ccc2nc(N3CCCC(C(=O)NCc4ccc(OC)cc4)C3)sc2c1 (configuration not stated) | 30% | 0%
COc1ccccc1-c1cc(-c2ccc(C)cc2)nc(SCc2nnc(-c3ccccc3)o2)c1C#N | 4µM* | 0%
O=C(COC(=O)c1ccc(Cl)c(S(=O)(=O)N2CCc3ccccc3C2)c1)Nc1ncc(Cl)cc1Cl | 20µM* | 0%
CCOc1ccc(/C=N/NC(=S)Nc2c(C)cccc2C)cc1 | -1% | -7%
CCc1cccc(NC(=O)c2ccc3c(c2)c(C)c(C)n3Cc2ccc(F)cc2)c1 | 16µM* | 2%
O=C(CCBr)N1CCN(C(=O)CCBr)CC1 | ? | -2%
COCCN1C(=O)N[C@@H](CCc2ccccc2)C(C(=O)OC)=C1C | -1% | 1%
COc1ccc(C2/C=C\CN(CC(C)C)CC(=O)N2Cc2cccc(F)c2)cc1 (configuration not stated) | -3% | 2%
COc1ccc(-c2nc(CCNC(=O)c3ccccc3)cs2)cc1OC | 1% | -7%
CCc1ccc(NC(=O)CSc2nnc(COc3ccc4c(c3)CCCC4)o2)cc1 | 16µM* | 5%
C=C(C)Cn1c(SCC(=O)Nc2ccccc2C)nc2sc3c(c2c1=O)CCCC3 | -11% | -2%
CCn1c(NC(=O)Nc2cccc(C)c2C)cc2sccc21 | 25µM* | -1%
CCOC(=O)c1cc(-c2ccccc2)sc1N | 25µM* | -12%
C/C(=N/Nc1ccc2ccccc2n1)c1ccccc1O | -10% | -2%
Cc1ccc(CO)cc1 | -6% | 2%
Cc1cc(C)c(-c2csc(NC(=O)c3cc([N+](=O)[O-])ccc3N3CCOCC3)n2)c(C)c1 | -14% | -4%
CC(=O)Oc1ccc(C(=O)[C@H]2[C@H]3C(=O)N(c4ccc5ccccc5c4)C(=O)[C@H]3[C@@H]3C=CC=NN32)cc1 | ? | -2%
Cc1ccc(-c2nnc(SCC(=O)N3CCN(c4ccccc4)CC3)o2)cc1 | 10µM* | -1%
COc1ccc(NC(=O)Cn2c(=O)n(CCC(=O)NCc3ccccc3OC)c(=O)c3ccccc32)cc1Cl | -20% | 0%
Cc1nc2cnc(N3CCN(C)CC3)nc2n(C)c1=O | -18% | ?
COc1ccc(C2CC(=O)N(CC(=O)Nc3ccc(C(C)=O)cc3)c3ccccc3S2)cc1OC (configuration not stated) | ? | -5%
O=C(O)C1NCCc2ccccc21 (configuration not stated) | 10% | 4%
CCCC(=O)Nc1ccc(Cl)c(NC(=S)NC(=O)c2cc3ccccc3o2)c1 | 5µM* | -3%
O=S(=O)(c1ccc(Cl)cc1Cl)n1ccnc1 | -7% | 1%
Cc1ccc(SCN2CCCCC2)cc1 (tested in a mixture with another compound) | -18% | 2%
SMILES | Cruzain inh noDet | Cruzain inh Det
CCOc1ccc(-c2nonc2NC(=O)COc2ccccc2)cc1 | -9% | -5%
CCOCCCN1C(=O)c2[nH]nc(-c3ccccc3O)c2C1c1ccc(CC)cc1 (configuration not stated) | 19% | -14%
Cc1cc(NC(=O)c2ccc3c(c2)C(=O)N(C2CCCCC2)C3=O)no1 | 6.3µM* | 6%
Cc1ccc(Cl)cc1N1CCN(C(=O)CN2C(=O)COc3ccc(S(=O)(=O)N4CCC(C)CC4)cc32)CC1 | -1% | 1%
CCCCN(C)CCCNC(=O)c1cc(-c2ccc(Br)s2)nc2ccccc12 | -7% | -1%
CCN1CCN(Cc2nc3cc(NC(=O)c4cccc([N+](=O)[O-])c4)ccc3n2CC)CC1 | -1% | 2%
CCOC(=O)c1cc(-c2ccccc2)sc1NC(=O)C(C)N1C(=O)NC(C)(c2ccc(Cl)cc2)C1=O (configuration not stated) | 4µM* | 0%
COc1ccccc1NC(=O)CSC1=Nc2ccccc2C2=NC(Cc3ccccc3)C(=O)N12 (configuration not stated) | -15% | -4%
Cn1cc(C(=O)N/N=C/C=C/c2ccccc2)ccc1=O | -6% | -9%
CN(C)c1ccc(/C=C2\SC(=S)N(Nc3ncc(C(F)(F)F)cc3Cl)C2=O)cc1 | 13µM* | -9%
COc1ccc(C2C(C#N)=C(N)N(c3cccnc3)C3=C2C(=O)CCC3)cc1Cn1cc([N+](=O)[O-])cn1 (configuration not stated) | -12% | -3%
CC(C)n1c(=N)c(C(=O)NCc2ccccc2)cc2c(=O)n3ccccc3nc21 | 16% | -5%
COc1ccccc1CNC(=O)c1cc2cccc3c2n1CCS3 | 25µM* | -8%
Cc1cccc(NC(=O)N[C@@H]2N=C(c3ccccc3)c3ccccc3N(CC(=O)c3ccccc3C)C2=O)c1 | 32µM* | -2%
CCc1ccc(C(=O)NC(Cc2c[nH]c3ccccc23)C(=O)OCC(=O)c2ccc(Br)cc2)cc1 (configuration not stated) | 16µM* | -5%

High-throughput results: PubChem BioAssay, National Center for Advancing Translational Sciences (NCATS)
